Experimental data: PubChem BioAssay (Tox21)
Results filed as inconclusive are left out. Entries that show only a call come without a potency. Activity calls are given as the source filed them. How the calls were made is not given here.

assay: qHTS assay to identify small molecule antagonists of the estrogen related receptor signaling pathway with the pleiotropic PPARgamma coactivator (PGC) from Tox21 10K library (AID 1224841); details: PGC/ERR reporter cell line, ONE-Glo luciferase, 18 h; series mostly up to 92.4 µM; further: actives are mostly falling curves and most rising ones were filed inactive; nearly all actives have a fitted effect of over 50% in size
Source text: U.S. Tox21 Program National Center for Advancing Translational Sciences [NCATS] NIH Chemical Genomics Center [NCGC] U.S. Environmental Protection Agency [EPA] National Institutes of Environmental Health Sciences [NIEHS] National Toxicology Program [NTP] U.S. Food and Drug Administration [FDA] Tox21 Assay Overview: Estrogen related receptors (ERRs), the first orphan nuclear receptors discovered, play an important role in the control of cellular energy metabolism. ERRs are required for high-energy production in response to the environmental challenges. The pleiotropic PPARgamma coactivator (PGC) is a major partner of ERR and a key regulator in energy homeostasis. Together they have been implicated in the etiology of metabolic disorders such as Type 2 diabetes and metabolic syndrome. ERR-alpha was also identified as an adverse marker for breast cancer progression; ERR-alpha-positive tumors have a poor prognosis. To screen and to identify environmental compounds that perturb the ERR and PGC/ERR signaling pathways could provide valuable information for potential therapeutic or preventive measures in the treatment of metabolic disease. For identifying PGC/ERR antagonists, PGC/ERR cell line (provided by NTP) has been used to screen Tox21 10K library.
Tox21 Assay Protocol Summary: The PGC/ERR cells were dispensed at 2,000 cells/5 ul/well in 1536-well white plates using a Multidrop dispenser. After the assay plates were incubated at a 37 C/5% CO2 incubator for 6 hours, 23 nL of compounds dissolved in DMSO, positive and negative controls or DMSO only was transferred to the assay plate by a pin tool. The plates were incubated at 37 C for 18 hours. 4 ul/well of One-Glo reagent was added into the assay plates using a Flying Reagent Dispenser. After 30-minute incubation at room temperature, the luminescence intensity in the plates was measured using a ViewLux plate reader.
Potency means the concentration at half of the fitted maximal effect.

Row | SMILES | Potency
1 | C=C1C[C@@]23CC[C@H]4[C@@](C)(CCC[C@@]4(C)C(=O)O[C@@H]4O[C@H](CO)[C@@H](O)[C@H](O)[C@H]4O)[C@@H]2CC[C@]1(O[C@@H]1O[C@H](CO)[C@@H](O)[C@H](O[C@@H]2O[C@H](CO)[C@@H](O)[C@H](O)[C@H]2O)[C@H]1O[C@@H]1O[C@H](CO)[C@@H](O)[C@H](O)[C@H]1O)C3 | inactive
2 | CC1(C)[C@H](C(=O)O)N2C(=O)C[C@H]2S1(=O)=O | inactive
3 | CCC(C)COC(C)=O (stereo not given) | inactive
4 | OC1(c2ccccc2)CCNCC1 | inactive
5 | O=C(CCc1ccc(O)cc1)c1c(O)cc(O)cc1O | inactive
6 | c1ccc(C[n+]2cccc3ccccc32)cc1 | 24.3 µM (active)
7 | NCCNCCO | inactive
8 | Brc1cc2ccccc2c2ccccc12 | 61.6 µM (active)
9 | O=Cc1c2ccccc2c(Cl)c2ccccc12 | 13.3 µM (active)
10 | CCCCC(CC)CN (stereo not given) | inactive
11 | CC(CO)CO | inactive
12 | CC(C)=CCC/C(C)=C/CC/C(C)=C/C(=O)OCC(=O)[C@@]1(O)CC[C@H]2[C@@H]3CCC4=CC(=O)C=C[C@]4(C)[C@H]3[C@@H](O)C[C@@]21C | 16.8 µM (active)
13 | Oc1c(I)cc(I)c2cccnc12 | inactive
14 | CN1C(=O)c2ccccc2C1=O | inactive
15 | C[C@]12CC[C@@H]3c4ccc(O)cc4CC[C@H]3[C@@H]1CC[C@@H]2OC(=O)CCC1CCCC1 | inactive
16 | CN1C[C@H](C(=O)N[C@]2(C)O[C@@]3(O)[C@@H]4CCCN4C(=O)[C@H](Cc4ccccc4)N3C2=O)C[C@@H]2c3cccc4[nH]cc(c34)C[C@H]21 | inactive
17 | O=C=Nc1ccc(Cl)c(Cl)c1 | inactive
18 | CC1(C)[C@@H](OC(=O)CCC(=O)O)CC[C@]2(C)[C@H]3C(=O)C=C4[C@@H]5C[C@@](C)(C(=O)O)CC[C@]5(C)CC[C@@]4(C)[C@]3(C)CC[C@@H]12 | inactive
19 | CC(=O)Nc1ccc(C)cc1C | inactive
20 | CC(C)C=O | inactive

Row | SMILES | Potency
21 | COc1ncnc(NS(=O)(=O)c2ccc(N)cc2)c1OC | inactive
22 | CCCCCC[C@@H](O)C/C=C\CCCCCCCC(=O)O | inactive
23 | CCCCCCC(C)(C)C(=O)O | inactive
24 | CC(C)(C)CC(=O)OCC(=O)[C@@]1(O)CC[C@H]2[C@@H]3CCC4=CC(=O)C=C[C@]4(C)[C@H]3[C@@H](O)C[C@@]21C | 23.7 µM (active)
25 | CC1=C(Br)C(=O)C(Br)=C/C1=C(/c1ccccc1S(=O)(=O)O)c1cc(Br)c(O)c(Br)c1C | 16.5 µM (active)
26 | CCCCCCCC/C=C\CCCCCCCCO | inactive
27 | c1cc(N(CC2CO2)CC2CO2)ccc1Cc1ccc(N(CC2CO2)CC2CO2)cc1 (stereo not given) | 27.3 µM (active)
28 | CC(C)c1nc(CN(C)C(=O)N[C@H](C(=O)N[C@@H](Cc2ccccc2)C[C@H](O)[C@H](Cc2ccccc2)NC(=O)OCc2cncs2)C(C)C)cs1 | 23.7 µM (active)
29 | CC(=O)OCC(=O)NCCCOc1cccc(CN2CCCCC2)c1 | inactive
30 | O=C1c2ccccc2C(=O)c2c(O)c(O)cc(O)c21 | inactive
31 | CC(=O)[C@H]1[C@H](C#N)C[C@H]2[C@@H]3CC=C4C[C@@H](O)CC[C@]4(C)[C@H]3CC[C@@]21C | inactive
32 | FC(F)(F)c1ccccc1Cl | inactive
33 | CCOC(=O)c1ccc(I)cc1 | inactive
34 | NC(=O)c1ccncc1 | inactive
35 | C[C@@]12CCC[C@H]1[C@@H]1CC[C@H]3C[C@@H](O)CC[C@]3(C)[C@H]1CC2 | inactive
36 | O=c1[nH]c2ccc(Cl)cc2o1 | inactive
37 | CC(C)=CC(=O)C=C(C)C | inactive
38 | CC(O)c1ccccc1 (stereo not given) | inactive
39 | CC(=O)N/N=C/c1ccc([N+](=O)[O-])o1 | inactive
40 | CCOC(=O)C1=C(C)NC(C)=C(C(=O)OC)C1c1cccc(Cl)c1Cl (stereo not given) | inactive
